This excerpt belongs to a sample that is enriched for hits.
AmpC inh no detg – blocks E. coli AmpC beta-lactamase in detergent-free assay | P00811 | AmpC nitrocefin hydrolysis, absorbance 480 nm, 0.0001% Triton | Potency, µM (series often up to 57.1 µM), inactives show at the highest dose activity change, negative = inhibition, hits mostly inhibitors | hit rate 0.52% among 330,000;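 also: potency is read from the fitted curve at half-maximal effect; plate controls were no compound for no effect and no enzyme for full effect; nearly all actives have a fitted effect of over 20% in size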
Target sequence (P00811 whole entry, looked up): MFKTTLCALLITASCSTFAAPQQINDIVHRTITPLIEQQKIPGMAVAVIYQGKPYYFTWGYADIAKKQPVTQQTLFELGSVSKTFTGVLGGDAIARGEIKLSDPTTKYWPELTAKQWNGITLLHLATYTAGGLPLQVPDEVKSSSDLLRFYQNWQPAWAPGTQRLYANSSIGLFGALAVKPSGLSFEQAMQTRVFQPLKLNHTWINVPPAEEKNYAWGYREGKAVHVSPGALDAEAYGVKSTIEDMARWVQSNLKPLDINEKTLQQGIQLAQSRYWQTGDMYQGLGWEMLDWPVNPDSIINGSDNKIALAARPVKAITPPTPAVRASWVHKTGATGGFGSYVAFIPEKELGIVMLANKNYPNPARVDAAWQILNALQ
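20 mM phosphate pH 7.0 + 0.01% (detergent screen) or 0.0001% Triton X-100; 5.3 nM AmpC reagent; cpd preinc 15 min RT; nitrocefin (800 uM stock) to start; A480 q20 s × 4 min; Activity was normalised to no-enzyme and no-compound control wells.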
CHX counter – affects cycloheximide protein synthesis inhibition readout, counter-screen. cell reporter, cycloheximide protein synthesis inhibition counterscreen. max response, %. hit rate 12% among 300,000. AID 2314; in the data active = max response mostly above about 13%, no sharp cut-off; inactive = mostly below about 14%; also: read at 38.3 µM for the half of the compounds with a filed dose; 0% is about no effect
Shiga inhibitor – Shiga toxin inhibition; AID 2315; inhibition, % at 38.7 µM; hit rate 9.2% among 290,000; Vero cells, Shiga toxin protein synthesis inhibition reporter; in the data active = inhibition mostly above about 28%, no sharp cut-off; inactive = mostly below about 43%; also: 0% is about no effect
AMA1-RON2 inh – disrupts binding of P. falciparum AMA1 to RON2 | AID 720542 | Potency, µM (series often up to 58.2 µM), for the others: at the highest dose activity change, negative = inhibition, actives largely listed as inhibitors | hit rate 0.2% among 360,000 | AlphaScreen AMA1-biotinylated RON2 peptide binding;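 also: potency is read from the fitted curve at half-maximal effect; 0% = vehicle wells and -100% = peptide control; nearly all actives have a fitted effect of over 45% in size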
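AMA1 (3D7) with his tag at 25 nM final met compounds first, then biotinylated RON2 peptide at 25 nM; detection used donor plus acceptor beads, 10 µg/mL apiece, read by AlphaScreen after 30 min at room temperature.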
SARS PLpro yeast – SARS-CoV PLP inhibition in yeast | Potency, µM (series often up to 32.9 µM), inactives show at the highest dose activity, positive = growth rescue, actives largely listed as activators | hit rate 0.19% among 330,000 | S. cerevisiae expressing SARS-CoV PLpro, growth rescue; calls by dose curve; also: potency is read from the fitted curve at half-maximal effect; 0% is about no effect; nearly all actives have a fitted effect of over 55% in size
AmpC detergent – AmpC beta-lactamase inhibition with detergent present. AmpC hydrolysis of nitrocefin, absorbance 480 nm, 0.01% Triton. hit rate 0.041% among 370,000. Potency, µM (highest dose often 114 µM), for the others: at the top dose activity change, negative = inhibition, actives largely listed as inhibitors. P00811;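 also: potency is read from the fitted curve at half-maximal effect; 0% = no-compound wells and -100% = no-enzyme wells; nearly all actives have a fitted effect of over 25% in size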
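20 mM phosphate pH 7.0 + 0.01% (detergent screen) or 0.0001% Triton X-100; 5.3 nM AmpC reagent; cpd preinc 15 min RT; nitrocefin (800 uM stock) to start; A480 q20 s × 4 min; Activity was normalised to no-enzyme and no-compound control wells.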
Numbers without * were called inactive; ! = not active in a repeat; [ ] = remark or other dose. Unless noted, calls follow the shape of the dose curve; as a rule, active = well fitted curve in the direction sought with a large enough effect; inconclusive = small, poorly fitted or top-dose-only effect, or another doubt; inactive = no such curve, though single readings can be large; an effect the other way counts as inactive or inconclusive.

Cc1cc(Oc2ccc(C(C)(C)C)cc2)nc(N2CCOCC2)n1 was read as AmpC inh no detg -11.3%, CHX counter -4.0, Shiga inhibitor -5.2, AMA1-RON2 inh -0.4%, SARS PLpro yeast 7.4% and AmpC detergent -9.4%.
`Cc1ccc(-n2c(CNc3cccc(Cl)c3)n[nH]c2=S)cc1` gave AmpC inh no detg -31.9%, CHX counter 7.9, Shiga inhibitor 33.1, AMA1-RON2 inh 65.4%, SARS PLpro yeast -1.1% and AmpC detergent -3.4%.
Screening CC(=O)Nc1c(O)nc(SCC(=O)Nc2ccc(C(C)=O)cc2)[nH]c1=O returned AmpC inh no detg -21.3%, CHX counter 47.5*, Shiga inhibitor 133.6*, AMA1-RON2 inh 30.6%, SARS PLpro yeast -0.5% and AmpC detergent -14.7%.
`Cc1nc2ccccn2c1C(=O)/C=C/c1cccc([N+](=O)[O-])c1` gave AmpC inh no detg -12.5%, CHX counter 1.4, Shiga inhibitor -9.0, AMA1-RON2 inh -1.1%, SARS PLpro yeast 1.2% and AmpC detergent -8.0%.
`Cc1cc(C(=O)O)ccc1N=Cc1c(O)ccc2ccccc12` gave AmpC inh no detg -22.2%, CHX counter 10.5*, Shiga inhibitor 25.4, AMA1-RON2 inh 20.3%, SARS PLpro yeast -6.4% and AmpC detergent inconclusive.
`CCOC(=O)c1c(N)sc(-c2ccccc2)c1C` gave AmpC inh no detg -22.1%, CHX counter 33.6*, Shiga inhibitor 68.0*, AMA1-RON2 inh -16.9%, SARS PLpro yeast 15.2% and AmpC detergent -10.8%.
Screening Cc1ccn2c(Nc3ccc4c(c3)OCO4)c(-c3ccccn3)nc2c1 returned AmpC inh no detg 93.6%, CHX counter 77.4*, Shiga inhibitor 38.8*, AMA1-RON2 inh -12.8%, SARS PLpro yeast inconclusive and AmpC detergent 2.8%.
`N/C(=N\OC(=O)C1CC1)c1ccc([N+](=O)[O-])s1` gave AmpC inh no detg -15.7%, CHX counter 10.1, Shiga inhibitor 13.1, AMA1-RON2 inh -25.9%, SARS PLpro yeast -3.5% and AmpC detergent -3.3%.
`CCOc1cccc(NC(=O)C(Cc2cccs2)c2nn[nH]n2)c1` (configuration not stated) gave AmpC inh no detg -18.0%, CHX counter 1.9, Shiga inhibitor -4.3, AMA1-RON2 inh 3.7%, SARS PLpro yeast 0.5% and AmpC detergent -5.4%.
NC(=O)c1cnn(-c2ccc3ccccc3c2)c1N was read as AmpC inh no detg -11.2%, CHX counter 23.6*, Shiga inhibitor 38.7, AMA1-RON2 inh 9.0%, SARS PLpro yeast 0.7% and AmpC detergent -1.1%.
For COn1c(=O)c(-c2cccs2)[n+]([O-])c2ccccc21 the results were AmpC inh no detg -19.4%, CHX counter 19.9*, Shiga inhibitor 48.6, AMA1-RON2 inh 0.0%, SARS PLpro yeast -3.9% and AmpC detergent 5.6%.
For O=C(/C=C/c1ccco1)Nc1ccc2nn(-c3ccccc3)nc2c1 the results were AmpC inh no detg inconclusive, CHX counter 9.1, Shiga inhibitor 9.8, AMA1-RON2 inh -13.7%, SARS PLpro yeast -24.2% and AmpC detergent -11.6%.
`CCN1/C(=C\C=C(C(C)=O)C(C)=O)Sc2ccccc21` gave AmpC inh no detg 2.3%, CHX counter 18.9*, Shiga inhibitor 16.4, AMA1-RON2 inh -6.9%, SARS PLpro yeast 0.9% and AmpC detergent 1.4%.
`S=c1cnc2ccccc2[nH]1` gave AmpC inh no detg -17.2%, CHX counter 30.0*, Shiga inhibitor 70.2, AMA1-RON2 inh 31.8%, SARS PLpro yeast -0.5% and AmpC detergent 5.2%.
COc1ccc(CC(=O)Nc2nc(C)cs2)cc1 was read as AmpC inh no detg -29.2%, CHX counter 20.1*, Shiga inhibitor 29.5, AMA1-RON2 inh 4.6%, SARS PLpro yeast 0.0% and AmpC detergent 0.3%.
`COc1ccc(C(=O)C2CCN(C(=O)c3ccc(OC)cc3)CC2)cc1` gave AmpC inh no detg 23.8%, CHX counter -1.9, Shiga inhibitor -0.7, AMA1-RON2 inh 3.1%, SARS PLpro yeast 1.6% and AmpC detergent -11.5%.
Nc1cccc2c1C(=O)N(C(=O)/C=C/c1cccc(F)c1)C2=O was read as AmpC inh no detg -54.6%, CHX counter 34.3*, Shiga inhibitor 140.1*, AMA1-RON2 inh 6.5%, SARS PLpro yeast -2.1% and AmpC detergent -2.7%.
CC(C)COc1nc2ccccc2c(=O)n1OCC(=O)O was read as AmpC inh no detg -16.1%, CHX counter 1.1, Shiga inhibitor 14.7, AMA1-RON2 inh 11.7%, SARS PLpro yeast 5.5% and AmpC detergent 1.3%.
Screening CCOC(=O)c1sc(-c2ccc(F)cc2)cc1N returned AmpC inh no detg -13.7%, CHX counter 45.7*, Shiga inhibitor 125.1*, AMA1-RON2 inh 15.6%, SARS PLpro yeast -11.6% and AmpC detergent 1.6%.
`COc1ccc(-n2c(O)c(C=Nc3ccccc3)c3ccccc3c2=O)cc1` gave AmpC inh no detg -13.8%, CHX counter -9.1, Shiga inhibitor -13.1, AMA1-RON2 inh 0.0%, SARS PLpro yeast -0.1% and AmpC detergent 2.2%.
For Clc1ccccc1Sc1cnc2ccccc2n1 the results were AmpC inh no detg -26.7%, CHX counter 22.5*, Shiga inhibitor 22.9, AMA1-RON2 inh 48.0%, SARS PLpro yeast 21.0% and AmpC detergent 0.1%.
`Cc1ccccc1/C=C\c1nc2ccccc2c(=O)n1Cc1ccccc1` gave AmpC inh no detg -32.4%, CHX counter -0.4, Shiga inhibitor -3.4, AMA1-RON2 inh 6.5%, SARS PLpro yeast 7.7% and AmpC detergent inconclusive.
`CS/C(N)=N/N=C/c1c(O)ccc2ccccc12` gave AmpC inh no detg -22.4%, CHX counter 28.7*, Shiga inhibitor 57.7*, AMA1-RON2 inh 108.6%, SARS PLpro yeast -5.3% and AmpC detergent 8.8%.
`CCOC(=O)c1ccc(Oc2ccc(C(F)(F)F)cn2)cc1` gave AmpC inh no detg -23.9%, CHX counter 29.0*, Shiga inhibitor 61.4, AMA1-RON2 inh 18.6%, SARS PLpro yeast 1.8% and AmpC detergent inconclusive.
CNCc1nc2ccccc2[nH]1 was read as AmpC inh no detg 12.0%, CHX counter 0.4, Shiga inhibitor 6.7, AMA1-RON2 inh 53.4%, SARS PLpro yeast 0.4% and AmpC detergent -9.0%.
`Cc1ccc(-n2ncc3c(NCCCn4ccnc4)ncnc32)cc1` gave AmpC detergent -4.5%.
COCC(=O)N(C)c1nnc(-c2cnc(C)cn2)s1 was read as AmpC inh no detg -11.3%, CHX counter 23.6*, Shiga inhibitor 60.9, AMA1-RON2 inh 25.8%, SARS PLpro yeast -2.4% and AmpC detergent 0.4%.
For O=C(NCCCSc1ccccc1)c1cnc(Cl)c(Cl)c1 the results were AmpC inh no detg -39.2%, CHX counter -8.0, Shiga inhibitor 22.2, AMA1-RON2 inh 9.2%, SARS PLpro yeast -1.8% and AmpC detergent 2.3%.
Screening Cc1ccc(NC(=O)COC(=O)CCn2c(C)csc2=O)c([N+](=O)[O-])c1 returned AmpC inh no detg 20.4%, AMA1-RON2 inh -1.9%, SARS PLpro yeast 5.7% and AmpC detergent inconclusive.
For O=C(O)C[C@@H]1C(=O)O[C@@H]2C(COC(=O)c3cc(O)c(O)c(O)c3)O[C@@H](OC(=O)c3cc(O)c(O)c(O)c3)[C@@H](OC(=O)c3cc(O)c(O)c4c3[C@H]1[C@H](O)C(=O)O4)[C@H]2OC(=O)c1cc(O)c(O)c(O)c1 (some centres not stated) the results were AmpC inh no detg -47.1%, CHX counter -3.1, Shiga inhibitor -3.9, SARS PLpro yeast 1.41µM* and AmpC detergent -3.2%.
